Experimental data taken from PubChem BioAssay (NCATS).
Results filed as inconclusive are left out. A call without a number means that no potency is given here. Unmarked numbers belong to inactive results. Calls of active or inactive are those of the source. The call rests on the fitted dose curve; in most records, active means well fitted inhibition curve with a large enough effect; inconclusive means small, poorly fitted or top-dose-only effect; inactive means flat fitted curve, though single readings scatter.

How the values were obtained:
[1] = qHTS profiling for inhibitors of Plasmodium falciparum proliferation (AID 504749); on all read-outs here: nearly all actives have a fitted effect of over 60% in size; settings: P. falciparum in erythrocytes, SYBR Green DNA, 72 h; for activity, negative = inhibition: at 28.7 µM (top of the series)
Summary of the method: (§1)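 Quantitative HTS: compounds pinned into medium, infected erythrocytes added (0.3% parasitemia, 2.5% hematocrit), 72 h culture at 37 C under 5% CO2. Saponin/Triton lysis with SYBR Green I, overnight RT, then fluorescence read.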

[2] = system: 3D7; experiment: as above; settings: P. falciparum in erythrocytes, SYBR Green DNA, 72 h; series mostly up to 28.7 µM
Summary of the method: as §1

[3] = system: AA1029; experiment: as above; settings: P. falciparum in erythrocytes, SYBR Green DNA, 72 h; series mostly up to 28.7 µM
Summary of the method: as §1

[4] = system: AS120; experiment: as above; settings: P. falciparum in erythrocytes, SYBR Green DNA, 72 h; series mostly up to 28.7 µM
Summary of the method: as §1

[5] = system: ATS189; experiment: as above; settings: P. falciparum in erythrocytes, SYBR Green DNA, 72 h; series mostly up to 28.7 µM
Summary of the method: as §1

[6] = system: ATS95; experiment: as above; settings: P. falciparum in erythrocytes, SYBR Green DNA, 72 h; series mostly up to 28.7 µM
Summary of the method: as §1

[7] = system: C2A; experiment: as above; settings: P. falciparum in erythrocytes, SYBR Green DNA, 72 h; series mostly up to 28.7 µM
Summary of the method: as §1

[8] = system: CP185; experiment: as above; settings: P. falciparum in erythrocytes, SYBR Green DNA, 72 h; series mostly up to 28.7 µM
Summary of the method: as §1

[9] = system: CP191; experiment: as above; settings: P. falciparum in erythrocytes, SYBR Green DNA, 72 h; series mostly up to 28.7 µM
Summary of the method: as §1

[10] = system: CP192; experiment: as above; settings: P. falciparum in erythrocytes, SYBR Green DNA, 72 h; series mostly up to 28.7 µM
Summary of the method: as §1

[11] = system: CP194; experiment: as above; settings: P. falciparum in erythrocytes, SYBR Green DNA, 72 h; series mostly up to 28.7 µM
Summary of the method: as §1

[12] = system: CP201; experiment: as above; settings: P. falciparum in erythrocytes, SYBR Green DNA, 72 h; series mostly up to 28.7 µM
Summary of the method: as §1

[13] = system: CP203; experiment: as above; settings: P. falciparum in erythrocytes, SYBR Green DNA, 72 h; series mostly up to 28.7 µM
Summary of the method: as §1

[14] = system: CP211; experiment: as above; settings: P. falciparum in erythrocytes, SYBR Green DNA, 72 h; series mostly up to 28.7 µM
Summary of the method: as §1

[15] = system: CP215; experiment: as above; settings: P. falciparum in erythrocytes, SYBR Green DNA, 72 h; series mostly up to 28.7 µM
Summary of the method: as §1

[16] = system: CP217; experiment: as above; settings: P. falciparum in erythrocytes, SYBR Green DNA, 72 h; series mostly up to 28.7 µM
Summary of the method: as §1

[17] = system: CP237; experiment: as above; settings: P. falciparum in erythrocytes, SYBR Green DNA, 72 h; series mostly up to 28.7 µM
Summary of the method: as §1

[18] = system: CP238; experiment: as above; settings: P. falciparum in erythrocytes, SYBR Green DNA, 72 h; series mostly up to 28.7 µM
Summary of the method: as §1

[19] = system: 7G8; experiment: as above; settings: P. falciparum in erythrocytes, SYBR Green DNA, 72 h; series mostly up to 28.7 µM
Summary of the method: as §1

[20] = system: CP247; experiment: as above; settings: P. falciparum in erythrocytes, SYBR Green DNA, 72 h; series mostly up to 28.7 µM
Summary of the method: as §1
Potency means the concentration at half of the fitted maximal effect.

For `CC/C=C\C/C=C\C/C=C\C/C=C\C/C=C\CCCC(=O)O`, the activity, negative = inhibition ([1]; parasite line A) was -4.56%, the activity, negative = inhibition ([1]; parasite line B) was -6.54% and the Potency [2] was “inactive”. For the same molecule, the Potency [3] was “inactive”, the Potency [4] was “inactive” and the Potency [5] was “inactive”. The Potency [6] was “inactive”, the Potency [7] was “inactive” and the Potency [8] was “inactive”. For the same molecule, the Potency [9] was “inactive”, the Potency [10] was “inactive” and the Potency [11] was “inactive”. The Potency [12] was “inactive”, the Potency [13] was “inactive” and the Potency [14] was “inactive”. The Potency [15] was “inactive”, the Potency [16] was “inactive” and the Potency [17] was “inactive”. For the same molecule, the Potency [18] was “inactive”.
In the case of `COc1ccc(/C=C/C(=O)O)cc1`, the activity, negative = inhibition ([1]; parasite line A) is reported as 8.39%, the activity, negative = inhibition ([1]; parasite line B) is reported as -2.19% and the Potency [2] is reported as “inactive”. For the same molecule, the Potency [19] was “inactive”, the Potency [3] was “inactive” and the Potency [4] was “inactive”. The Potency [5] was “inactive”, the Potency [7] was “inactive” and the Potency [8] was “inactive”. For the same molecule, the Potency [9] was “inactive”, the Potency [10] was “inactive” and the Potency [11] was “inactive”. The Potency [12] was “inactive”, the Potency [13] was “inactive” and the Potency [14] was “inactive”. For the same molecule, the Potency [15] was “inactive”, the Potency [16] was “inactive” and the Potency [17] was “inactive”. The Potency [18] was “inactive” and the Potency [20] was “inactive”.
In the case of `Cc1ccc(S(=O)(=O)O)cc1C`, the activity, negative = inhibition ([1]; parasite line A) is reported as 8.18%, the activity, negative = inhibition ([1]; parasite line B) is reported as 4.98% and the Potency [2] is reported as “inactive”. The Potency [19] was “inactive”, the Potency [3] was “inactive” and the Potency [4] was “inactive”. For the same molecule, the Potency [5] was “inactive”, the Potency [7] was “inactive” and the Potency [8] was “inactive”. The Potency [9] was “inactive”, the Potency [10] was “inactive” and the Potency [11] was “inactive”. For the same molecule, the Potency [12] was “inactive”, the Potency [13] was “inactive” and the Potency [14] was “inactive”. For the same molecule, the Potency [15] was “inactive”, the Potency [16] was “inactive” and the Potency [17] was “inactive”. The Potency [18] was “inactive” and the Potency [20] was “inactive”.
For `COc1cc(NCCCC(C)N)c2ncccc2c1` (centres undefined), the Potency ([1]; parasite line A) was 2 µM (active), the Potency ([1]; parasite line B) was 0.891 µM (active) and the Potency [2] was 2 µM (active). The Potency [19] was 0.224 µM (active), the Potency [3] was 12.6 µM (active) and the Potency [4] was 3.16 µM (active). The Potency [5] was 11.2 µM (active), the Potency [6] was 11.2 µM (active) and the Potency [7] was 10 µM (active). For the same molecule, the Potency [8] was 11.2 µM (active), the Potency [9] was 5.01 µM (active) and the Potency [11] was 7.57 µM (active). For the same molecule, the Potency [13] was 7.57 µM (active), the Potency [15] was 8.49 µM (active) and the Potency [16] was 11.2 µM (active). The Potency [17] was 7.08 µM (active), the Potency [18] was 11.2 µM (active) and the Potency [20] was 4.47 µM (active).
With `OCCOCCOCCO` the activity, negative = inhibition ([1]; parasite line A) was 16.8%, the activity, negative = inhibition ([1]; parasite line B) was 11.6% and the Potency [2] was “inactive”. For the same molecule, the Potency [19] was “inactive”, the Potency [3] was “inactive” and the Potency [4] was “inactive”. For the same molecule, the Potency [5] was “inactive”, the Potency [6] was “inactive” and the Potency [7] was “inactive”. For the same molecule, the Potency [8] was “inactive”, the Potency [9] was “inactive” and the Potency [15] was 16.9 µM (active). For the same molecule, the Potency [16] was “inactive”, the Potency [17] was “inactive” and the Potency [18] was “inactive”. For the same molecule, the Potency [20] was “inactive”.
For `O=[N+]([O-])c1c(Cl)cccc1-c1c[nH]cc1Cl`, the activity, negative = inhibition ([1]; parasite line A) was -12.9%, the activity, negative = inhibition ([1]; parasite line B) was -18.4% and the Potency [2] was “inactive”. The Potency [3] was “inactive”, the Potency [4] was “inactive” and the Potency [5] was “inactive”. For the same molecule, the Potency [6] was “inactive”, the Potency [7] was “inactive” and the Potency [8] was “inactive”. The Potency [9] was “inactive”, the Potency [10] was “inactive” and the Potency [11] was “inactive”. The Potency [12] was “inactive”, the Potency [13] was “inactive” and the Potency [14] was “inactive”. The Potency [15] was “inactive”, the Potency [16] was “inactive” and the Potency [17] was “inactive”. The Potency [18] was “inactive” and the Potency [20] was “inactive”.
In the case of `CSCCC(N)C(=O)O` (centres undefined), the activity, negative = inhibition ([1]; parasite line A) is reported as 6.14%, the activity, negative = inhibition ([1]; parasite line B) is reported as 15.2% and the Potency [2] is reported as “inactive”. For the same molecule, the Potency [19] was “inactive”, the Potency [3] was “inactive” and the Potency [4] was “inactive”. The Potency [5] was “inactive”, the Potency [6] was “inactive” and the Potency [7] was “inactive”. For the same molecule, the Potency [8] was “inactive”, the Potency [9] was “inactive” and the Potency [10] was “inactive”. For the same molecule, the Potency [16] was “inactive”, the Potency [17] was “inactive” and the Potency [18] was “inactive”. The Potency [20] was “inactive”.
